Test results taken from PubChem BioAssay (Tox21).
Records with an inconclusive call do not appear. Where a call stands in place of a potency, no number is given. Where a structure was tested more than once in an assay, its records may differ in their call. The source made the active and inactive calls. Calls come from the whole dose curve; as a rule, active = well fitted cell-killing curve with a large enough effect in the repeat runs; inconclusive = weak or mixed curves, or effect the other way; inactive = no such curve, though single readings can be large or run the other way.
Potency is the fitted concentration of half-maximal effect.

Assay: qHTS assay to identify small molecule agonists of the estrogen receptor alpha (ER-alpha) signaling pathway in the presence of an antagonist - cell viability counter screen (AID 1259386);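 note: cells exposed to compounds for 22 h at 37 °C before the viability read; nearly all actives have a fitted effect of over 30% in size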
Conditions: VM7Luc4E2 viability, CellTiter-Fluor fluorescence, 22 h; series mostly up to 92.4 µM; activity change, negative = cytotoxicity: at the top concentration
Excerpt: National Center for Advancing Translational Sciences [NCATS]
NIH Chemical Genomics Center [NCGC]
U.S. Environmental Protection Agency [EPA]
National Institutes of Environmental Health Sciences [NIEHS]
National Toxicology Program [NTP]
U.S. Food and Drug Administration [FDA]
Estrogen receptor (ER), a member of nuclear hormone receptor plays an important role in development, metabolic homeostasis and reproduction. Two subtypes of ER, ER-alpha and ER-beta, have similar expression patterns with some uniqueness in both types. Endocrine disrupting chemicals (EDCs) and their interactions with steroid hormone receptors like ER causes disruption of normal endocrine function. Therefore, it is important to understand the effect of environmental chemicals in ER signaling pathway. For identifying ER agonists, VM7Luc4E2 cell line has been used in the current assay.
VM7Luc4E2 cell line (provided by Denison MS, University of California) endogenously expresses full-length ER-alpha and is stably transfected with a plasmid containing four estrogen responsive elements (ERE) upstream of a luciferase reporter gene. This current screening for measuring luciferase reporter gene activity using VM7Luc4E2 cells against Tox21 10K library collection is a confirmation study on agonist mode screening in presence of ER-antagonist (ICI-182,780) at 10.0nM final concentration. The cytotoxicity of the compounds was tested in parallel by measuring the cell viability using CellTiter-Fluor assay system (Promega, Madison, WI) in the same wells.
Tox21 Assay Protocol Summary:
VM7Luc4E2 cells were cultured in phenol red free assay medium containing 10% charcoal stripped FBS for 5 days prior to the assay. The cells were dispensed at 4,000 cells in 4uL of assay medium per well into white wall/solid-bottom 1536-well plates (Corning Life Sciences, Corning, NY) using a Multidrop Combi (Thermo Fisher Scientific Inc., Waltham, MA) dispenser. After the assay plates were incubated at 37C and 5% CO2 for 24hr, 1uL of 10.0nM (final concentration) ICI-182,780 or assay buffer was added using two separate tips of Flying Reagent Dispenser (FRD, Aurora Discovery, San Diego, CA). Then 23nL of compounds dissolved in DMSO at 15 concentrations and positive controls or DMSO only was transferred to the assay plates by a Pintool station (Wako, San Diego, CA). The assay plates were incubated at 37C and 5% CO2 for 22hr. After 21hr incubation at 37C, 1uL/well CellTiter-Fluor reagent (Promega Corporation, Madison, WI) was added to each well using FRD and after 1hr incubation at 37C and 5% CO2, the fluorescence signal was measured on ViewLux plate reader (PerkinElmer, Shelton, CT).
For `OC[C@@H](O)[C@H]1O[C@@H]2O[C@H](C(Cl)(Cl)Cl)O[C@@H]2[C@H]1O`, the Potency was “inactive”. With `CN(C)CCC#N` the Potency was “inactive”. In the case of `C=C(C)C(=O)OCC(CC)CCCC` (stereo not given), the “activity change, negative = cytotoxicity” value is reported as 7.1% (inactive). With `Nc1ncc([N+](=O)[O-])s1` the Potency was 54.9 µM (active) and inactive. In the case of `OCCCCO`, the Potency is reported as “inactive”. For `CCOP(=S)(OCC)Oc1cc(C)nc(C(C)C)n1`, the Potency was “inactive”. With `O=C(O)C1C(C(=O)O)C2(Cl)C(Cl)=C(Cl)C1(Cl)C2(Cl)Cl` (stereo not given) the Potency was “inactive”. In the case of `[N-]=[N+]=CC(=O)OC[C@H](N)C(=O)O`, the Potency is reported as “inactive”. For `CNC(=O)Oc1cccc2ccccc12`, the Potency was “inactive”. With `Nc1cccc(Cl)c1` the Potency was “inactive”. For `Nc1ccc([As](=O)(O)O)cc1`, the Potency was “inactive”. With `CCCCC(CC)C(=O)Cl` (stereo not given) the Potency was “inactive”. In the case of `CC(C)CCCCCCOC(=O)c1ccccc1C(=O)OCCCCCCC(C)C`, the Potency is reported as “inactive”. With `O=S(=O)(O)OOS(=O)(=O)O` the Potency was “inactive”. For `CNCC(O)c1ccc(O)cc1` (stereo not given), the Potency was “inactive”. In the case of `Cc1cc(O)ccc1Cl`, the Potency is reported as “inactive”. With `CCNc1nc(Cl)nc(NC(C)C)n1` the Potency was “inactive”. With `Cc1ccccc1N` the Potency was “inactive”. In the case of `COc1cc(-c2ccc(N)c(OC)c2)ccc1N`, the Potency is reported as “inactive”. In the case of `Cc1cccc(C)c1NC(=O)CN1CCCC1=O`, the Potency is reported as “inactive”. In the case of `CC(=O)C1CCOC1=O` (stereo not given), the Potency is reported as “inactive”. In the case of `CC[N+](=O)[O-]`, the Potency is reported as “inactive”. For `N#Cc1ccccn1`, the Potency was “inactive”. In the case of `CCCOC(=O)c1ccccc1C(=O)OCCC`, the Potency is reported as “inactive”. For `COc1nc(NC(C)C)nc(NC(C)C)n1`, the Potency was “inactive”. In the case of `Cc1ccc(O)c(C)c1`, the Potency is reported as “inactive”. In the case of `CNC(=O)O/N=C/C(C)(C)SC`, the Potency is reported as “inactive”. With `CNc1cnn(-c2cccc(C(F)(F)F)c2)c(=O)c1Cl` the Potency was “inactive”. With `CCOc1ccc(N)cc1` the Potency was “inactive”. In the case of `CC12CC1(C)C(=O)N(c1cc(Cl)cc(Cl)c1)C2=O` (stereo not given), the Potency is reported as “inactive”. In the case of `Cc1ccc(N=C=O)cc1N=C=O`, the Potency is reported as “inactive”. In the case of `FC(F)(F)c1ccc(Cl)cc1`, the Potency is reported as “inactive”. For `O=[N+]([O-])c1ccc(Cl)cc1`, the Potency was “inactive”. With `ClCCOCCCl` the Potency was “inactive”. For `C/C=C/c1ccc2c(c1)OCO2`, the Potency was “inactive”. With `Cc1cc(Cl)ccc1OC(C)C(=O)O` (stereo not given) the Potency was “inactive”. For `O=C(O)Cc1ccccc1`, the Potency was “inactive”. With `Oc1ccc(Cl)cc1` the Potency was “inactive”. In the case of `Clc1cnc(Oc2ccc(Oc3ncc(Cl)cc3Cl)cc2)c(Cl)c1`, the Potency is reported as “inactive”. For `CC(C)c1cccc(C(C)C)c1O`, the Potency was “inactive”.
